# Data taken from publication PMC8769072, “Proteome‐scale mapping of binding sites in the unstructured regions of the human proteome” (Molecular Systems Biology, 2022).
# NEDD4 890-928, P46934, sequence (P46934 890-928): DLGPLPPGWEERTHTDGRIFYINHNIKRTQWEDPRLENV
# YAP1 169-207, P46937, sequence (P46937 169-207): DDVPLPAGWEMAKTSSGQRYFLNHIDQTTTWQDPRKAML
# OXSR1 434-527, O95747, sequence (O95747 434-527): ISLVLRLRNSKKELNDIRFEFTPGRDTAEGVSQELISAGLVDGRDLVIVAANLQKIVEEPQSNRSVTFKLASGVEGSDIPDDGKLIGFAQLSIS
# PDCD6IP 360-702, Q8WUM4, sequence (Q8WUM4 360-702): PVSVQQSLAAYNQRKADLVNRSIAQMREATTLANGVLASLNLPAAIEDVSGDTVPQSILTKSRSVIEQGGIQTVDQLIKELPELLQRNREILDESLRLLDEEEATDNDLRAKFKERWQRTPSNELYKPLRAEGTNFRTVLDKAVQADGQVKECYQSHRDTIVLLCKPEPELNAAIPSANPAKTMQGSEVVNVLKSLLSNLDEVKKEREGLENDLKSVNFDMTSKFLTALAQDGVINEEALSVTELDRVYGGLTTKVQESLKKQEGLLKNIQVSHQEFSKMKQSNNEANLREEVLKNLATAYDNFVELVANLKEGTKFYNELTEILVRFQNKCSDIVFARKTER
binder,measurement,setting,value
"HDEAWMVLKQVHDTNM [SV2A, Q7L0J3]",selected by phage display,"MAP1LC3B 2-119, Q9GZQ8",confidence 3 (active)
"FLPPYPPQEANRSITS [VPS37A, Q8NEZ2]",selected by phage display,"NEDD4 890-928, P46934",confidence 3 (active)
"TAPPPYSPSPNPYQTA [FAM168A, Q92567]",selected by phage display,"NEDD4 890-928, P46934",confidence 3 (active)
"LAGGPAVGGLPPYATF [OTUD7B, Q6GQQ9]",selected by phage display,"NEDD4 890-928, P46934",confidence 2 (active)
"ASDPPPPYSDFHPNNQ [ABRAXAS2, Q15018]",selected by phage display,"NEDD4 890-928, P46934",confidence 3 (active)
"YLSEGFGYGMPPLYPQ [NFATC4, Q14934]",selected by phage display,"NEDD4 890-928, P46934",confidence 2 (active)
"TSSSLAYPPPPSYPSP [EGR2, P11161]",selected by phage display,"NEDD4 890-928, P46934",confidence 3 (active)
"NLPVGYPPQYPPTAFQ [PLSCR1, O15162]",selected by phage display,"NEDD4 890-928, P46934",confidence 2 (active)
"TAPPTYTETLSTAPLA [SYNPO, Q8N3V7]",selected by phage display,"NEDD4 890-928, P46934",confidence 3 (active)
"GSPPSYSEALLDQRPA [LDLRAD3, Q86YD5]",selected by phage display,"NEDD4 890-928, P46934",confidence 3 (active)
"ALPEPPPPYEFSASSA [N4BP3, O15049]",selected by phage display,"NEDD4 890-928, P46934",confidence 3 (active)
"NSTPPPYERTRLSPPR [RBM14, Q96PK6]",selected by phage display,"NEDD4 890-928, P46934",confidence 3 (active)
"SEGTDNGDLPSYVSAF [RINT1, Q6NUQ1]",selected by phage display,"NEDD4 890-928, P46934",confidence 2 (active)
"LPSYPVAPTSRASPSP [CCDC87, Q9NVE4]",selected by phage display,"NEDD4 890-928, P46934",confidence 3 (active)
"ATTHYHTYLPPPYPGS [RUNX2, Q13950]",selected by phage display,"NEDD4 890-928, P46934",confidence 2 (active)
"PPPQYIHPNSINVDGN [PRDM4, Q9UKN5]",selected by phage display,"NEDD4 890-928, P46934",confidence 2 (active)
"ALPPYSNAGDLYSEPV [EGR3, Q06889]",selected by phage display,"NEDD4 890-928, P46934",confidence 2 (active)
"MARRYDELPHYPGIVD [MEIS3, Q99687]",selected by phage display,"NEDD4 890-928, P46934",confidence 3 (active)
"SPPDYLQTVSHPEVYR [SH3D21, A4FU49]",selected by phage display,"NEDD4 890-928, P46934",confidence 3 (active)
"LANVIAPPPPPYTPNP [PROSER1, Q86XN7]",selected by phage display,"NEDD4 890-928, P46934",confidence 2 (active)
"TSPIADFPAPPPYSAV [SYNPO2, Q9UMS6]",selected by phage display,"NEDD4 890-928, P46934",confidence 4 (active)
"ASERPPTYAELVPRVP [SH2D3A, Q9BRG2]",selected by phage display,"NEDD4 890-928, P46934",confidence 3 (active)
"DKNDYLPLYSSSTKVK [ZNF148, Q9UQR1]",selected by phage display,"NEDD4 890-928, P46934",confidence 2 (active)
"DQRLPPYPYSSPSLVL [CRTC2, Q53ET0]",selected by phage display,"NEDD4 890-928, P46934",confidence 4 (active)
same,selected by phage display,"YAP1 169-207, P46937",confidence 3 (active)
"DLPAYTSPTNFPAVLS [ABCA2, Q9BZC7]",selected by phage display,"NEDD4 890-928, P46934",confidence 3 (active)
"ADLPPPYSPTPQGPAQ [CYYR1, Q96J86]",selected by phage display,"NEDD4 890-928, P46934",confidence 2 (active)
same,selected by phage display,"YAP1 169-207, P46937",confidence 3 (active)
"EDSLPPYKLKLDLTKL [TMEM59L, Q9UK28]",selected by phage display,"NEDD4 890-928, P46934",confidence 2 (active)
same,selected by phage display,"YAP1 169-207, P46937",confidence 4 (active)
"RLSISLPSYESLTGLD [TMEM51, Q9NW97]",selected by phage display,"NEDD4 890-928, P46934",confidence 2 (active)
"QSNADALPPDYSVVRG [LYPD5, Q6UWN5]",selected by phage display,"NEDD4 890-928, P46934",confidence 2 (active)
"KPPPYLRNLSSDDANV [UBE2L6, O14933]",selected by phage display,"NEDD4 890-928, P46934",confidence 2 (active)
"SWNPPEYDGGAQISNY [TTN, Q8WZ42]",selected by phage display,"NEDD4 890-928, P46934",confidence 2 (active)
"LEDVSKPPAYAYPATP [TNRC18, O15417]",selected by phage display,"NEDD4 890-928, P46934",confidence 3 (active)
"SVVIPPPDYLEALSMG [BAIAP2L1, Q9UHR4]",selected by phage display,"NEDD4 890-928, P46934",confidence 4 (active)
same,selected by phage display,"YAP1 169-207, P46937",confidence 3 (active)
"GKMSREPPPPYVTPAT [ESS2, Q96DF8]",selected by phage display,"NEDD4 890-928, P46934",confidence 4 (active)
same,selected by phage display,"YAP1 169-207, P46937",confidence 4 (active)
"NNPVLNDLPQYMPPDF [STPG4, Q8N801]",selected by phage display,"NEDD4 890-928, P46934",confidence 3 (active)
"RAQPPDYTFPSGSGAH [PI4K2A, Q9BTU6]",selected by phage display,"NEDD4 890-928, P46934",confidence 2 (active)
"YLEDLPPPPEYELAPS [GRSF1, Q12849]",selected by phage display,"NEDD4 890-928, P46934",confidence 2 (active)
"DLHHTPGYPTPPPYPF [C11orf53, Q8IXP5]",selected by phage display,"NEDD4 890-928, P46934",confidence 3 (active)
same,selected by phage display,"YAP1 169-207, P46937",confidence 3 (active)
"MDQNNSLPPYAQGLAS [TBP, P20226]",selected by phage display,"NEDD4 890-928, P46934",confidence 2 (active)
"KVVDIPTYEEAVSFPV [TMEM61, Q8N0U2]",selected by phage display,"NEDD4 890-928, P46934",confidence 2 (active)
"LALSDPGLEPPVYVPP [JCAD, Q9P266]",selected by phage display,"NEDD4 890-928, P46934",confidence 3 (active)
"HLPQAPPYTDAPPAYS [DAZAP2, Q15038]",selected by phage display,"NEDD4 890-928, P46934",confidence 3 (active)
"RNSPPPYGFHLSPEEM [RHBDD1, Q8TEB9]",selected by phage display,"NEDD4 890-928, P46934",confidence 2 (active)
"VSNQPPKYTQPSLPSQ [ATN1, P54259]",selected by phage display,"NEDD4 890-928, P46934",confidence 3 (active)
same,selected by phage display,"YAP1 169-207, P46937",confidence 2 (active)
"LAGPESPPPPYSRLSP [SMAD6, O43541]",selected by phage display,"NEDD4 890-928, P46934",confidence 3 (active)
"RDPEPPEPPTYRAQGV [BSN, Q9UPA5]",selected by phage display,"NEDD4 890-928, P46934",confidence 3 (active)
"MPTNFTVVPVEAHADG [SLC12A7, Q9Y666]",selected by phage display,"OXSR1 434-527, O95747",confidence 2 (active)
"DSVPSNTNRFQVSVIN [SLC12A1, Q13621]",selected by phage display,"OXSR1 434-527, O95747",confidence 4 (active)
"DATLASGRFTISTLLS [SLC12A3, P55017]",selected by phage display,"OXSR1 434-527, O95747",confidence 2 (active)
"NWNEWKTGRFLILQTE [DNAH2, Q9P225]",selected by phage display,"OXSR1 434-527, O95747",confidence 3 (active)
SPAPTSRFSITHVSDS,selected by phage display,"OXSR1 434-527, O95747",confidence 2 (active)
"TKVGRFQVTTTANKVG [WNK1, Q9H4A3]",selected by phage display,"OXSR1 434-527, O95747",confidence 4 (active)
"RFEVAPAPEPASGAQK [PIK3R6, Q5UE93]",selected by phage display,"OXSR1 434-527, O95747",confidence 3 (active)
"SEEGKPQLVGRFQVTS [WNK4, Q96J92]",selected by phage display,"OXSR1 434-527, O95747",confidence 4 (active)
"FSRFSVSPALETPGPP [LMTK3, Q96Q04]",selected by phage display,"OXSR1 434-527, O95747",confidence 2 (active)
"SEEAKGRFRVNFVDPA [SLC12A2, P55011]",selected by phage display,"OXSR1 434-527, O95747",confidence 2 (active)
TPTPAPFSRFTVSPAP,selected by phage display,"OXSR1 434-527, O95747",confidence 3 (active)
"FRVYPELPKPSISSNN [CEACAM5, P06731]",selected by phage display,"PDCD6IP 360-702, Q8WUM4",confidence 3 (active)
"WYPSLATMQESLRVKQ [GADD45GIP1, Q8TAE8]",selected by phage display,"PDCD6IP 360-702, Q8WUM4",confidence 3 (active)
"YPSLTNLKAQADTARA [UVSSA, Q2YD98]",selected by phage display,"PDCD6IP 360-702, Q8WUM4",confidence 2 (active)
"FYLYPDLSRLSDPQVW [SLC6A11, P48066]",selected by phage display,"PDCD6IP 360-702, Q8WUM4",confidence 3 (active)
